# Source: the supplement of paper PMC6555819
# System: THRa homodimer (NR concentration 90 nM)
# Assay: PBM binding z-score (relative to random genomic background probes); higher = stronger binding; sequences stand for … in GC…GCGATTGACAGCGTAGAATGAAGG
# How it was run: (§1)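 For binding z-scores, the reference was random background probes on custom Agilent 4×180K protein-binding microarrays. These arrays were incubated 1 h with ligand-free nuclear receptor dimers in PBS pH 7.4, 2% milk, 0.02% Triton X-100, 1 mM DTT, 0.2 mg/mL BSA and 0.4 mg/ml salmon testes DNA. Fluorescence was scanned after antibody detection of each partner (one per run) and regression-normalized.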
row,Sequence,PBM binding z-score
1,AGTCAAAGTTCATCCAGGTAACGTAAGATATGCT,0.915
2,CCGACTGGGGCTGAAAGGTTACCATACCATCCGG,-0.189
3,GCGACTGGGGCATCAGCACGTTACCATAACTTAA,-0.089
4,ATATGTAGGTTATCGGGTCATTCCGTTTGCGCAT,2.82
5,CGTCAAAGTTCAGCTAAGGTAACGTAAAGCACGC,2.11
6,CCTACTGGGCCATCAGGTCATTGAAATCAACGTT,2.88
7,CCTCGGAGGACAACAGGAGGTCAGAGCAGCCAGA,1.04
8,CCGACTGCGGCAAAGGTTACCATACTCAGTACGA,0.0326
9,TGATATAGGTAATACAGGTGAAAGTCGGCATCTA,0.267
10,CGTCCAAGGTGAGCAGGTCAGTGAAAGCGACGTG,0.649
11,CCTACTGGGCCAAAAAAGTCATTGATGCCGATAA,-0.612
12,GCAGACAGGTGAAAGGCAGGTAACTCAGGGTGGC,0.167
13,CCAGACAGGTGAGAAGGTAGCTCAGCCTCGATTA,-0.679
14,CGTCCAAGGTCAGAGAGGTCAGTTAATGCCGAGT,2.8
15,ATCGAAAGGTCGAGGTGAGTACAGAGAAAGGGAA,0.817
16,GCATATAGGTAATACAAGGAGAAAGTCCGATTGT,-0.606
17,TCGTGTAGATCAAAGGTTAAGAAAGCCGAAGCCT,0.108
18,CTCGAAAGGTTGGTTGAGGTGAGTATACGGATAA,1.82
19,CAAACTAGGTCAAGGTCGAAGTCGGTTTGTGCCA,2.45
20,ATATGTAGGTTGGCTGGGGTCATTCAGACTAGGC,3.62

row,Sequence,PBM binding z-score
1,TCTTGTAGATCATCAGGTTAAGAAAGCTGGCCAA,0.613
2,CGTCCAAGGTCAAAGGTTAGTGAAGAGATGACGG,2.53
3,CCGACTGGGGCATAAGGCTACCATAAGCCAGCCC,-0.406
4,TCTCGTAGATCAGCAGGTTAAGAAAGCTGGCCAA,-0.546
5,CGTCCAAGGTCAGAGGGGTCAGTGAATGCCGAGT,2.82
6,CCGACTGGGGCAGTAAGGTTACCATACCATCCGG,1.08
7,TGAATGAGGTTATAAGATCACGGAACGTTGCAAA,0.188
8,ACAGACAGGTGAGTGAAGGTAACTCCGCTGGACG,-0.349
9,GATACAGGGTCAAGGCCAGAGTTCGCGTATTGAT,1.21
10,TCTATTAGTTGATTAGGGCAAACGAAACAGCGGA,0.119
11,TCCAGTTGGTCAAAGGTCACACACTCGAAATGCG,2.47
12,TCTGCTAGGTAAGTTGGTCAGCTAACGAGCTGCC,-0.918
13,TCATATAAGTAAACAGGTGAAAGTCCGTAAGTTA,0.549
14,TAGCCTAGGTCTTTCAGGGGCCAGTATAGAAAGC,-0.603
15,GTCCCAAGGTGAATAGGTCGTTGATGAGTAGGCG,0.76
16,TCTTGTAGATCAGCAGGTTAAGAAGGCTGGCCAA,-0.361
17,TCATATAGGTAAACAGGTGTAAGTCCGTAAGTTA,0.324
18,AGAATGAGGTTGTTAAGATCAGGGAATTGCGGTC,0.246
19,AATACAGGCTCACTAGGCCAGAGTAGGTACGAAT,-0.397
20,GCGTACGGGTCAAAGGTTATAGCATGAATAGAAT,-0.479

# System: VDR homodimer (NR concentration 270 nM)
# Assay: as above
# How it was run: as §1
row,Sequence,PBM binding z-score
1,AGTCAAAGTTCATCCAGGTAACGTAAGATATGCT,5.17
2,CCGACTGGGGCTGAAAGGTTACCATACCATCCGG,-0.252
3,GCGACTGGGGCATCAGCACGTTACCATAACTTAA,-0.335
4,ATATGTAGGTTATCGGGTCATTCCGTTTGCGCAT,3.21
5,CGTCAAAGTTCAGCTAAGGTAACGTAAAGCACGC,1.84
6,CCTACTGGGCCATCAGGTCATTGAAATCAACGTT,1.02
7,CCTCGGAGGACAACAGGAGGTCAGAGCAGCCAGA,1.14
8,CCGACTGCGGCAAAGGTTACCATACTCAGTACGA,0.183
9,TGATATAGGTAATACAGGTGAAAGTCGGCATCTA,0.316
10,CGTCCAAGGTGAGCAGGTCAGTGAAAGCGACGTG,-0.353
11,CCTACTGGGCCAAAAAAGTCATTGATGCCGATAA,-0.687
12,GCAGACAGGTGAAAGGCAGGTAACTCAGGGTGGC,-0.284
13,CCAGACAGGTGAGAAGGTAGCTCAGCCTCGATTA,-0.24
14,CGTCCAAGGTCAGAGAGGTCAGTTAATGCCGAGT,6.29
15,ATCGAAAGGTCGAGGTGAGTACAGAGAAAGGGAA,1.13
16,GCATATAGGTAATACAAGGAGAAAGTCCGATTGT,-0.234
17,TCGTGTAGATCAAAGGTTAAGAAAGCCGAAGCCT,0.111
18,CTCGAAAGGTTGGTTGAGGTGAGTATACGGATAA,0.513
19,CAAACTAGGTCAAGGTCGAAGTCGGTTTGTGCCA,2.48
20,ATATGTAGGTTGGCTGGGGTCATTCAGACTAGGC,5.57

row,Sequence,PBM binding z-score
1,TCTTGTAGATCATCAGGTTAAGAAAGCTGGCCAA,0.0246
2,CGTCCAAGGTCAAAGGTTAGTGAAGAGATGACGG,3.02
3,CCGACTGGGGCATAAGGCTACCATAAGCCAGCCC,-0.345
4,TCTCGTAGATCAGCAGGTTAAGAAAGCTGGCCAA,-0.597
5,CGTCCAAGGTCAGAGGGGTCAGTGAATGCCGAGT,5.91
6,CCGACTGGGGCAGTAAGGTTACCATACCATCCGG,0.0425
7,TGAATGAGGTTATAAGATCACGGAACGTTGCAAA,0.468
8,ACAGACAGGTGAGTGAAGGTAACTCCGCTGGACG,-0.537
9,GATACAGGGTCAAGGCCAGAGTTCGCGTATTGAT,4.76
10,TCTATTAGTTGATTAGGGCAAACGAAACAGCGGA,0.435
11,TCCAGTTGGTCAAAGGTCACACACTCGAAATGCG,2.99
12,TCTGCTAGGTAAGTTGGTCAGCTAACGAGCTGCC,-0.989
13,TCATATAAGTAAACAGGTGAAAGTCCGTAAGTTA,0.857
14,TAGCCTAGGTCTTTCAGGGGCCAGTATAGAAAGC,-0.407
15,GTCCCAAGGTGAATAGGTCGTTGATGAGTAGGCG,0.582
16,TCTTGTAGATCAGCAGGTTAAGAAGGCTGGCCAA,-0.0588
17,TCATATAGGTAAACAGGTGTAAGTCCGTAAGTTA,0.657
18,AGAATGAGGTTGTTAAGATCAGGGAATTGCGGTC,0.542
19,AATACAGGCTCACTAGGCCAGAGTAGGTACGAAT,-0.126
20,GCGTACGGGTCAAAGGTTATAGCATGAATAGAAT,1.08
